A selection: hits, their analogues and other compounds. The true share with any hit is near 6.7%.
BoNT A protease – inhibitors of Botulinum neurotoxin A light chain protease; hit rate 0.17% among 360,000; inhibition, % at 10 µM; multiplex microsphere protease substrate cleavage, flow cytometry; AID 588499; note: plate controls were buffer without enzyme for full effect and enzyme alone for no effect
Bead autofluor – compound fluorescence in toxin protease inhibitor counterscreen. compound autofluorescence counterscreen, microsphere flow cytometry; hits give high values. AID 624483. fluorescence intensity (concentration not given with the values). hit rate 3.1% among 360,000; in the data active = fluorescence intensity above about 16000; inconclusive = no clear call, values can overlap the other calls
FBA Mtb inh – inhibitors of M. tuberculosis fructose-bisphosphate aldolase; P9WQA3; hit rate 2.3% among 360,000; purified M. tuberculosis FBA, fluorescence read-out; AID 588726; inhibition, % at 1 µM; in the data active = inhibition above about 27%;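 note: 0% = vehicle and 100% = reference inhibitor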
Target sequence (P9WQA3 whole entry, looked up): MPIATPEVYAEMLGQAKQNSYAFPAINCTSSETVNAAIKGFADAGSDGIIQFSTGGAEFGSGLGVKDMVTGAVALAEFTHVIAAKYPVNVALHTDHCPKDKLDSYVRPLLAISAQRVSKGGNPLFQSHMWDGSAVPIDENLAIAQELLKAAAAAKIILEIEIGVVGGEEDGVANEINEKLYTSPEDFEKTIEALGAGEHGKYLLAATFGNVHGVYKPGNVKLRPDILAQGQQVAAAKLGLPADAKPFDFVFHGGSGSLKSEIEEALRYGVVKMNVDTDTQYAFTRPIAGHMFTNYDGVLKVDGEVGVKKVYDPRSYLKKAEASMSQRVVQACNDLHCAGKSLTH
Anthrax LF prot – inhibitors of Bacillus anthracis lethal factor protease; AID 588501; P15917; inhibition, % at 10 µM; multiplex microsphere protease cleavage assay, LF; hit rate 0.12% among 360,000; note: plate controls were buffer without enzyme for full effect and enzyme alone for no effect
GDH-TPI inh – counter-screen for M. tuberculosis FBA inhibitors: GDH-TPI coupled enzymes; GDH-TPI coupled enzyme counterscreen, NADH absorbance; inhibition, % at 4.8 µM; hit rate 1.2% among 360,000; AID 588335; in the data active = inhibition above about 30%;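 note: 0% = DMSO wells and 100% = wells lacking the enzyme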
BoNT F protease – inhibitors of Botulinum neurotoxin F light chain protease. Multiplex microsphere protease cleavage assay, flow cytometry. inhibition, % at 10 µM. hit rate 0.22% among 360,000. AID 588497; in the data active = inhibition above about 35%, passing the limit was not always enough; inconclusive = no clear call, values can overlap the other calls; note: plate controls were buffer without enzyme for full effect and enzyme alone for no effect
Active calls of the source: *; ? = inconclusive; / = no result given. Cut-off read from the data, not from the text of the source, unless noted: active = inhibition above about 30%; inconclusive = no clear call, values can overlap the other calls; inactive = below that.

SMILES | BoNT A protease | Bead autofluor | FBA Mtb inh | Anthrax LF prot | GDH-TPI inh | BoNT F protease
C=CCN1C(=O)C(CC(=O)O)S/C1=N/N=C/c1ccc(N(CC)CC)cc1 (stereo not drawn) | 1 | 3902 | 23 | -7 | 35* | 3
Cc1cccc(-n2nc3c(c2NC(=O)c2ccco2)CS(=O)C3)c1C (stereo not drawn) | 0 | 3823 | 2 | 0 | 0 | 3
CCc1nc(C)c(C(=O)N2CCCC(C(=O)Nc3cccc(-c4cccc(C)c4)c3)C2)o1 (stereo not drawn) | -3 | 4859 | 3 | 1 | -5 | -5
COc1cc(/C=N/NC(=O)C2C3CCCCC32C)cc(Br)c1O (stereo not drawn) | 0 | 10633 | 14 | -1 | 51* | -2
CC(OC(=O)c1ccc(Br)c(S(=O)(=O)N2CCOCC2)c1)C(=O)NC1CCCCC1C (stereo not drawn) | -2 | 6371 | 0 | -7 | -5 | 3
COc1ccc2c(c1)[nH]c1c(=O)n(CC3CCCO3)cnc12 (stereo not drawn) | -2 | 17272* | -1 | -2 | 15 | -2
Oc1ccc(/C=N/NC(=S)NC2CC3CCC2C3)cc1 (stereo not drawn) | 0 | 4398 | -1 | -5 | 61* | ?
CC[N+](CC)(CC=C(C)C)CC(=O)OC | 0 | 2301 | -2 | 1 | 9 | -1
Cc1ccc2nc3c(cc(C(=O)NCCc4ccccc4)c(=N)n3CCN3CCOCC3)c(=O)n2c1 | 2 | 5950 | 188* | 0 | 3 | 7
c1ccc(-c2c(-c3ccccc3)n(Cc3ccco3)c3ncnc(NCCCn4ccnc4)c23)cc1 | -2 | 2893 | 9 | -8 | 2 | -15
COc1cc(/C=C2\SC(=S)N(CC(=O)O)C2=O)ccc1OS(=O)(=O)c1ccc(C)cc1 | 0 | 4437 | 2 | 0 | 27 | -9
C[C@H](CO)N1C[C@H](C)[C@@H](CN(C)S(=O)(=O)c2cccs2)Oc2ccc(NS(=O)(=O)c3ccccc3)cc2CC1=O | -1 | 4652 | 1 | -5 | 4 | -6
Cc1ccc(C(=O)N/N=C/C2=Cc3ccccc3OC2C)cc1 (stereo not drawn) | 0 | 2464 | 13 | -2 | 24 | -8
COc1ccc(NC(=O)c2ccc(-n3cccn3)nc2)cc1 | 2 | 22260* | -1 | -2 | 14 | 6
COc1ccc2c(ccc[n+]2CC(=O)c2ccc(C)cc2)c1 | 3 | 4405 | 31* | 10 | 3 | 2
Cc1ccc(O)c(C2=Nc3ccccc3C2(C)C)c1 | 0 | 5610 | 0 | -3 | 4 | -11
CC(C)Cn1nnc2c(=O)oc3ccccc3c21 | ? | 24285* | 0 | -2 | -4 | -2
CCC(C)n1c(=N)c(C#N)cc2c(=O)n3ccccc3nc21 (stereo not drawn) | 0 | 2812 | 16 | -5 | -2 | 1
COc1ccc([N+](=O)[O-])cc1N(CC(=O)NC(C(C)C)C(C)C)S(C)(=O)=O | -2 | 4559 | 1 | -12 | 10 | -5
COc1ccc2c(c1)SCC(=O)N2C | -5 | 21232* | 2 | 2 | -18 | -2
CCOC(=O)N1CCN(C(=O)c2cccc(-n3c(=S)[nH]c4cc(Cl)ccc4c3=O)c2)CC1 | -2 | 20777* | 1 | -2 | -2 | -4
Cc1ccc(-n2nc(C(=O)O)cc2-c2ccc(Cl)cc2)cc1 | -1 | 4430 | -2 | -3 | 10 | -1
CCCCNc1oc(-c2cccs2)nc1S(=O)(=O)c1ccccc1 | 4 | 22130* | 5 | 0 | 17 | 5
CCOc1ccccc1Oc1coc2cc(OC)ccc2c1=O | 0 | 2701 | -11 | 0 | -16 | 4
Cc1c(CCC(=O)N2CCC[C@H]2C(=O)O)c(=O)oc2c(C)c3oc4c(c3cc12)CCCC4 | 0 | 4201 | 26 | -1 | 27 | -10
SMILES | BoNT A protease | Bead autofluor | FBA Mtb inh | Anthrax LF prot | GDH-TPI inh | BoNT F protease
CCC(=O)Oc1ccc(-c2cnc3ccccc3n2)cc1 | 1 | 10525 | 1 | -3 | 13 | 3
O[C@H]1C[C@H](c2ccccc2)N(Cc2cccs2)C[C@@H]1n1cc(C2CC2)nn1 | 0 | 3035 | 3 | 0 | 7 | 0
C1CCCN(CCCCN2CCCCCC2)CC1 | 5 | 21776* | 2 | -5 | 6 | 4
CCn1c(SCC(=O)Nc2ccccc2OC)nnc1-c1cnccn1 | -1 | 16989* | 0 | -4 | 6 | -2
O=C(CSc1nc2ccccc2c(=O)n1Cc1ccco1)N1CCCCCC1 | ? | 21631* | -1 | -12 | 11 | -4
Cc1c(N2C(=O)/C(=C/c3ccccc3)SC2=S)c(=O)n(-c2ccccc2)n1C | 1 | 3441 | 0 | 0 | 38* | -14
COc1ccc2[nH]c3c(=O)n(CCCN4CCOCC4)cnc3c2c1 | 0 | 3383 | 157* | -3 | 22 | 5
CCN(CC)c1ccc(CC2C(=O)N(C)C(=O)N(C)C2=O)cc1 | 2 | 2689 | 42* | -2 | 9 | 0
O=C(CSc1ncn(-c2ccccc2)n1)NCc1ccccc1 | ? | 23754* | -1 | 0 | 4 | -4
Cc1nn(Cc2ccccc2Cl)c(C)c1NC(=O)c1cc(-c2ccc(F)cc2)on1 | 0 | 9940 | 2 | -1 | 11 | 6
